Assay outcomes (PubChem)
FUS yeast rescue: qHTS for Suppressors of FUS Proteinopathy: Primary screen using FUS-linked yeast assay. actives 0.24% (n = 390,000). Potency, µM (doses to about 76.6 µM), most hits filed as activators. S. cerevisiae FUS-expressing, growth rescue, OD600, 24 h. AID 1347120, 2019;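 note: plate controls were DMSO vehicle for no effect and reference control for full effect; nearly all actives have a fitted effect of over 55% in size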
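Compound concentration series was pinned onto galactose-induced FUS-expressing yeast seeded at OD 0.005. Plates sat 24hr at 30C; absorbance at 600 nm gave growth. DMSO served as background control.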
MmCpn inh: Inhibitors of TCP-1 ring complex (TRiC) of Methanococcus maripaludis (MmCpn): qHTS. purified Mm-Cpn ATPase, ADP Transcreener TR-FRET. Potency, µM (highest dose often 76.9 µM), inactives show top-dose activity, negative = inhibition, most hits filed as inhibitors. actives 0.031% (n = 330,000). AID 504842, 2011; note: % is set by controls: 0 for no effect and ±100 for the full control effect; nearly all actives have a fitted effect of over 80% in size
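TR-FRET (320 nm excitation; 590 and 665 nm emission) reports ADP made from 10 uM ATP by 25 nM enzyme; compounds were preincubated 10 min, reaction run 30 min, both at 37°C.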
TDP43 rescue: qHTS of TDP-43 Inhibitors; Potency, µM (top dose mostly 46.1 µM), without a hit: top-dose growth rescue (activation), most hits filed as activators; actives 1.8% (n = 410,000); TDP-43 expressing yeast growth rescue, BacTiter-Glo, 24 h; note: % of control where 0% means no effect; nearly all actives have a fitted effect of over 50% in size
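Yeast expressing TDP-43 (pregrown in raffinose, seeded at OD600=0.02 in galactose medium) exposed to compounds 24 hr at 30 deg C. Growth read by BacTiter-Glo luminescence; rescue of toxicity appears as increased signal.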
aSyn rescue: qHTS of alpha-syn Inhibitors; Yeast expressing alpha-synuclein, growth rescue, BacTiter-Glo, 24 h; actives 0.14% (n = 370,000); Potency, µM (series often up to 46.1 µM), for the others: at the top dose growth rescue (activation), actives largely listed as activators; note: % of control where 0% means no effect; nearly all actives have a fitted effect of over 65% in size
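Screening used galactose-induced yeast with toxic alpha-synuclein levels, exposed to compound for 24 hr at 30 deg C. Cell growth, read with BacTiter-Glo luminescence, gave the measured signal.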
Abeta yeast res: qHTS for compounds that reverse cellular toxicity of Amyloid beta (A-beta) peptide in yeast: Primary Screen. yeast expressing A-beta42, growth rescue, OD600, 48 h; response scale: 0% DMSO, 100% iron-clioquinol control. actives 0.063% (n = 410,000). Potency, µM (titrated, usually from 46.1 µM), usual class: activators; note: nearly all actives have a fitted effect of over 55% in size
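Growth rescue measured by 600 nm absorbance after 48 h yeast culture at 30 C with compound. Values normalized between DMSO and an equimolar ferric chloride plus clioquinol control.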
ClpP mod: qHTS Assay for Activators of ClpP; AID 651965, 2013; Potency, µM (highest dose often 57.5 µM), for the others: at the highest dose activity change, negative = active; actives 1.9% (n = 340,000); purified B. subtilis ClpP, FRET peptide cleavage, 20 min; active = well fitted falling curve with a large enough effect; inconclusive = small, poorly fitted or top-dose-only effect; inactive = no such curve, though single readings can be large or run the other way; note: the source files actives as falling curves though it sought activators and does not explain the sign; nearly all actives have a fitted effect of over 65% in size
Target sequence (P80244 whole entry, looked up): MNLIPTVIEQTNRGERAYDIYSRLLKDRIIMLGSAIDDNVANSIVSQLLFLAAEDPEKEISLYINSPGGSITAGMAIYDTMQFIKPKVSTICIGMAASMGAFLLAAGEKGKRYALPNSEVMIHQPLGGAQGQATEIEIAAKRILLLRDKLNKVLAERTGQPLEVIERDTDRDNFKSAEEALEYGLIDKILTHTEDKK
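Buffer: 100 mM Tris/HCl pH8, 100 mM KCl, 0.05% low protease BSA, 2.5% glycerol, 0.01% Tween-20. ClpP 10 microg/mL final; 20 min RT; delta FRET normalized to ADEP and DMSO controls.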
The depositor's hits bear a star; i = inactive; u = inconclusive; x = no result shown; ! = not active in a repeat; [ ] = remark or other dose. An excerpt weighted towards active compounds, which were near 3.6% of everything screened. Unless noted, calls come from the whole dose curve; as a rule, active = well fitted curve in the direction sought with a large enough effect; inconclusive = small, poorly fitted or top-dose-only effect, or another doubt; inactive = no such curve, though single readings can be large; an effect the other way counts as inactive or inconclusive. Potency is the fitted concentration of half-maximal effect.

SMILES | FUS yeast rescue | MmCpn inh | TDP43 rescue | aSyn rescue | Abeta yeast res | ClpP mod
CC(=O)Nc1cc(C(=O)NCc2ccco2)ccc1Sc1ccc(Cl)cc1 | i | -6.4% | 0.2% | -1.8% | i | -1.2%
Cn1cc(S(=O)(=O)N2CCCCCC2)cc1C(=O)NCc1ccccc1Cl | u | x | 6.5% | x | i | 0.3%
CCOC(=O)c1scc(-c2ccccc2)c1S(=O)(=O)Nc1ccccc1OC | i | x | 0.0% | x | i | -0.9%
CC(C)Oc1ccc(CNC(=O)c2cnc3sc(N4CCCC4)nn3c2=O)cc1 | i | x | 14.0% | x | i | -14.5%
CCOC(=O)c1cc2c3ccccc3n(CC)c2nc1N | x | -0.2% | 4.8% | 1.4% | i | 15.8µM*
COc1ccccc1-c1nc(C#N)c(N2CCN(c3ccccc3)CC2)o1 | i | -27.4% | u | -2.2% | i | 28.2µM*
Cc1ccc2onc(CC(=O)N3CCN(c4ccc(F)cc4)CC3)c2c1 | i | x | 12.6µM* | x | i | -1.7%
Cc1nc(C(=O)Nc2cc(F)cc(Cl)c2)sc1C1(C)CC(c2ccccc2)=NO1 (stereo not given) | u | x | 12.6µM* | 1.0% | i | -7.0%
Oc1ccccc1-c1cc(-c2ccccc2)n[nH]1 | i | 1.1% | u | -6.3% | i | -0.5%
CCOC(=O)CSc1nc(C)c2cc(OC)ccc2n1 | i | 0.8% | 18.0% | -1.7% | i | 14.1µM*
Cc1ccccc1S(=O)Cc1ccc(C(=O)N2CCN(c3cccc(C)c3C)CC2)o1 (stereo not given) | i | x | 35.5µM* | x | i | -0.9%
Cc1c(C(=O)N2CCN(S(C)(=O)=O)CC2)oc2ccccc12 | i | -0.2% | -13.5% | -8.0% | i | -2.9%
Cc1nn(C)cc1NC(=O)C[C@H]1CC[C@H]2[C@@H](COc3ccc(NC(=O)Nc4ccccc4)cc3C(=O)N2C)O1 | i | x | x | x | x | x
Cc1cccc(N2CCN(C(=O)CCC(=O)NNc3nc4ccccc4c4nc(C)nn34)CC2C)c1 (stereo not given) | i | x | 15.3% | x | i | -0.8%
CCCCOn1c(C)c(C(=O)OCC)c2c3no[n+]([O-])c3ccc21 | i | -0.7% | 2.5% | 3.2% | i | 0.3%
CCCCn1nnnc1C(c1ccccc1)N1CCN(c2ccc(C)cc2)CC1 (stereo not given) | i | x | 35.5µM* | 14.7% | i | 0.8%
CCOC(=O)N1CCc2c(sc3c2c(=O)n(Cc2ccccc2)c(=O)n3CC(=O)Nc2ccc(C)c(C)c2)C1 | i | x | 12.8% | x | i | -5.0%
Cc1ccc(CCNC(=O)CN2N=C(c3ccc(C)cc3)CCC2=O)cc1 | i | x | u | x | i | -0.9%
Fc1ccc(-c2ccnc3nc(N4CCN(c5ccccc5)CC4)nn23)cc1 | i | 0.7% | 6.7% | x | i | -2.3%
Cc1ccc(C2CC(=O)Nc3c2ccc2ccccc32)cc1[N+](=O)[O-] (stereo not given) | i | 0.8% | 25.1µM* | 10.9% | i | u
COc1cccc(NC(=O)CN2C(=O)c3cccc4cccc2c34)c1 | i | x | 24.3% | x | i | -6.1%
O=Cc1ccc(N2Cc3ccccc3C2)cc1 | i | -3.3% | 3.16µM* | 2.3% | i | x
C[N+](C)(CCCCCI)c1ccc(/C=C/c2nc3ccccc3s2)cc1 | x | x | x | -56.7% | x | 1.9%
O=C(O)c1ccc(NCCC2=CCCCC2)c([N+](=O)[O-])c1 | i | 2.5% | 15.8µM* | 0.7% | i | -0.1%
CC(C)c1ccc(NC(=O)C2Cc3c(-c4ccco4)ccnc3O2)cc1 (stereo not given) | i | x | 35.5µM* | u | i | -0.3%
SMILES | FUS yeast rescue | MmCpn inh | TDP43 rescue | aSyn rescue | Abeta yeast res | ClpP mod
CSc1nc2nccc(-c3ccc(Oc4ccccc4)cc3)n2n1 | i | -1.2% | u | 2.9% | i | 28.2µM*
CCOC(=O)c1ccccc1NC(=O)Cn1c(=O)n(CCC(=O)NCc2ccccc2OC)c(=O)c2ccccc21 | i | x | 4.7% | x | i | -1.6%
COc1ccccc1C(=O)Nc1ccc(Oc2ncnc3sc(-c4ccccc4)cc23)cc1 | i | u | u | -9.2% | i | 10µM*
COc1ccc2oc(C(=O)OCC(=O)NCC3CCCO3)c(C)c2c1 (stereo not given) | i | 0.6% | 6.1% | 4.1% | i | 12.6µM*
C[C@@H](O)[C@H]1C(=O)N2C(C(=O)O)=C(SCCN=CN)C[C@H]12 | x | x | x | 1.4% | x | x
CCN1CCN(C(=O)c2cn(CCOC)c(=O)c3c2c2ccccc2n3C)CC1 | i | -0.1% | -12.6% | 2.3% | i | u
Cc1ccc(S(=O)(=O)ON2C(=O)c3ccccc3C2=O)c(C)c1 | i | -1.2% | -93.1% | 11.2% | i | 0.1%
CC(=O)c1cc(CN2C(=O)c3ccccc3C2=O)cs1 | i | 1.7% | 14.1µM* | 20.6% | i | 1.8%
COC(=O)[C@@H]1N=C(c2ccc(OC)cc2)O[C@]12C(=O)N(Cc1cn(-c3ccccc3)nn1)c1cccc(Cl)c12 | i | x | x | x | x | x
O=C(Nc1ncc2c(n1)-c1ccccc1CC2)c1ccc(Cl)cc1 | i | 1.2% | 3.2% | 12.8% | i | 28.2µM*
CN(C)c1ccc(/C=C2\C=Cc3ccccc32)c(Cl)c1 | x | x | x | -3.1% | x | 1.3%
Oc1ccccc1Cc1c(O)ccc2ccccc12 | i | 0.8% | 15.8µM* | 18.4% | i | -13.5%
CCCC12CN3CC(CCC)(CN(C1)C3c1c[nH]c3ccccc13)C2=O (stereo not given) | i | x | -8.6%[9.22 µM] | x | i | -0.7%
NNC(=O)c1sc2cc(C(F)(F)F)cnc2c1-c1cccs1 | i | 0.5% | -7.7% | 1.4% | i | x
CCCn1ncc2c(Nc3ccc(C)c(C)c3)ncnc21 | i | -3.1% | 11.2µM* | -11.6% | i | x
COc1ccc(OC)c(NS(=O)(=O)c2ccc(-c3cc(C)no3)s2)c1 | i | x | 15.8µM* | x | i | -1.6%
COc1cc2nc(N(C)C)nc(NC3CCN(C)CC3)c2cc1OC | x | x | x | -1.9% | x | 4.3%
Cc1ccc2nc(N3CCC(C(=O)N4CCN(c5cccc(Cl)c5)CC4)CC3)[nH]c2c1 | i | x | u | x | i | -1.9%
CCOC(=O)c1cc(-c2ccc(F)cc2)n(CCC(=O)NC2CCCCC2)c1C | i | x | -5.8% | x | i | 5.5%
CCN(Cc1cccc(S(=O)(=O)O)c1)c1ccc(C(=C2C=CC(=[N+](CC)Cc3cccc(S(=O)(=O)O)c3)C=C2)c2ccccc2S(=O)(=O)[O-])cc1 | x | x | x | -50.9% | x | -6.5%
